About 3,200 (1.1%) of roughly 300,000 compounds were called active. For the sample, actives were picked, then their nearest neighbours and some compounds at random. Values without a mark were called inactive. Rule as the data show it: active = inhibition above about 75%; inconclusive = no clear call, values can overlap the other calls; inactive = below that; tested in HMLE shEcad cells.
Test: cancer stem cell viability inhibitors, primary screen, luminescence (AID 2717)
Conditions: cancer stem cell-like cells viability, at 7.5 µM, stronger effect = higher value

Question: Which inhibition does the source give for `Cc1cccc(N(CC(=O)N=Nc2c(O)[nH]c3ccccc23)S(C)(=O)=O)c1C` here?
Answer: -17.4%

Question: Which inhibition does the source give for `CCCCOc1ccc(C(=O)NCC(=O)OCC(=O)c2c(N)n(C)c(=O)n(C)c2=O)cc1` here?
Answer: 11.8%

Question: Which inhibition does the source give for `O=C(CN1C(=O)c2ccc([N+](=O)[O-])cc2C1=O)Nc1nnc(C2CC2)s1` here?
Answer: -20.4%

Question: With `COc1ccc(OC)c(/C=C/C(=O)c2ccc3c(c2)OCO3)c1` as the compound, how does the inhibition read?
Answer: 23.6%

Question: With `COc1cc(OC)cc(C(=O)N[C@H](C(=O)NNC(=O)c2ccc(Br)cc2)C(C)C)c1` as the compound, how does the inhibition read?
Answer: -10.3%

Question: Which inhibition does the source give for `Nn1c(SCC(=O)NC2CCCc3ccccc32)nnc1C1CC1` (centres undefined) here?
Answer: -20.9%

Question: For `CC(=O)C(CC(=O)N1CCCC1)C(=O)Nc1ccc(Cl)cc1` (centres undefined), which inhibition is on record?
Answer: -5.74%

Question: With `Cc1ccsc1C(=O)OCC(=O)NCCc1ccccc1` as the compound, how does the inhibition read?
Answer: 12.1%

Question: For `CC1CCCCC1NC(=O)Cn1cnc2c1c(=O)n(C)c(=O)n2C` (centres undefined), which inhibition is on record?
Answer: -15.5%

Question: Which inhibition does the source give for `O=C(O)CCn1cc(/C=C/C(=O)c2ccc(Cl)cc2)c(-c2cccc(Br)c2)n1` here?
Answer: 78.2% (active)

Question: For `O=C(/C=C/c1ccc(Cl)c([N+](=O)[O-])c1)c1ccc(O)cc1`, which inhibition is on record?
Answer: 80.8% (active)

Question: Which inhibition does the source give for `C[C@H]1CN([C@@H](C)CO)C(=O)Cc2cc(NC(=O)Cc3ccccc3)ccc2O[C@H]1CN(C)S(=O)(=O)c1cccs1` here?
Answer: -17%

Question: For `CCCC(=O)Nc1nc2ccc(NC(=O)c3cccnc3)cc2s1`, which inhibition is on record?
Answer: 47.6%

Question: Which inhibition does the source give for `COc1cc(/C=N/O)cc(Br)c1OCc1cccc(Cl)c1` here?
Answer: 80.5% (active)

Question: For `CN1CCN(C(=O)c2ccc(-c3ccc(Br)cc3)o2)CC1`, which inhibition is on record?
Answer: 44%

Question: For `Cc1ccc(C(=O)Nc2ccc3c(c2)OCCO3)cc1S(=O)(=O)N1CCOCC1`, which inhibition is on record?
Answer: -3.87%

Question: With `C=C(Br)Cn1c(CCCC)nc2ccccc21` as the compound, how does the inhibition read?
Answer: 77.7% (active)

Question: Which inhibition does the source give for `CN1C(=O)[C@H]2[C@@H](/C=C/c3ccccc3)N3C(=O)CN(Cc4ccc(-c5ccccc5)cc4)C(=O)[C@@]3(C)[C@H]2C1=O` here?
Answer: -4%

Question: For `COc1ccc(/C=C/C(=O)Nc2ccc(C)cc2)cc1S(=O)(=O)N1CCOCC1`, which inhibition is on record?
Answer: -2.38%

Question: With `CC(OC(=O)c1ccc([N+](=O)[O-])cc1)C(=O)NCC1CCCCC1` (centres undefined) as the compound, how does the inhibition read?
Answer: -10.2%

Question: For `O=C(CCc1ccccc1)Nc1ncc([N+](=O)[O-])s1`, which inhibition is on record?
Answer: 23.5%

Question: With `CC(C)(C)OC(=O)C[C@@H]1C/C=C\C[C@@H](CC(=O)N[C@H](CO)Cc2ccccc2)C(=O)NCCOC1=O` as the compound, how does the inhibition read?
Answer: -6.88%

Question: For `O=C(OCC(=O)N1CCN(C(=O)c2ccco2)CC1)c1c(Cl)cccc1Cl`, which inhibition is on record?
Answer: -3.78%

Question: Which inhibition does the source give for `COc1cccc(OCC(=O)Nc2ccccc2C(N)=O)c1` here?
Answer: -7.15%

Question: With `Cc1nnsc1C(=O)Nc1cccc(Cl)c1C` as the compound, how does the inhibition read?
Answer: 4.62%

Question: Which inhibition does the source give for `CCNC(=S)N1CCN(S(=O)(=O)c2ccc(Cl)s2)CC1` here?
Answer: -8.45%

Question: For `Oc1c(Cl)cc(Cl)c(Cl)c1Cc1c(O)c(Cl)cc(Cl)c1Cl`, which inhibition is on record?
Answer: 99.3% (active)

Question: With `COc1cc2c(-c3ccc4c(c3)OCO4)c(-c3ccsc3)oc(=O)c2cc1OC` as the compound, how does the inhibition read?
Answer: 8.35%

Question: With `CCOC(=O)c1c(-c2ccccc2)oc2cc(Br)c(O)cc12` as the compound, how does the inhibition read?
Answer: 47.8%

Question: Which inhibition does the source give for `CN(CCc1ccccc1)C(=O)c1cccc(NC(=O)Cc2ccc([N+](=O)[O-])cc2)c1` here?
Answer: -6.88%

Question: With `CCOc1ccccc1Nc1ccc2nonc2c1[N+](=O)[O-]` as the compound, how does the inhibition read?
Answer: -3.74%

Question: For `O=C(COC(=O)c1cccnc1Cl)NC12CC3CC(CC(C3)C1)C2`, which inhibition is on record?
Answer: -4.72%

Question: For `O=C(CSc1ncn[nH]1)N/N=C/c1ccc(F)cc1`, which inhibition is on record?
Answer: 8.65%

Question: With `Cc1cccc2cc3c(N)c(C(=O)N4CCCc5ccccc54)sc3nc12` as the compound, how does the inhibition read?
Answer: 85.3% (active)

Question: Which inhibition does the source give for `N#Cc1c(-c2ccccc2)nc(SCc2cccc(C(F)(F)F)c2)[nH]c1=O` here?
Answer: 105% (active)

Question: Which inhibition does the source give for `CCn1nccc1C(=O)Nc1ccc(Cl)c(Cl)c1` here?
Answer: 6.24%

Question: Which inhibition does the source give for `COc1ccc(C(=O)COC(=O)C(O)c2ccccc2)c(OC)c1` (centres undefined) here?
Answer: 3.81%

Question: For `CCC(CO)Oc1cc(NC(=O)c2cccc3ccccc23)c2ncn(C(C)C)c2c1` (centres undefined), which inhibition is on record?
Answer: 4.9%

Question: With `Cc1ccc2[nH]c(=O)c(CC(=O)O)c(-c3ccccc3)c2c1` as the compound, how does the inhibition read?
Answer: -9.95%

Question: For `Cc1ccc(S(=O)(=O)NCC(=O)NNC(=O)c2ccc(Br)cc2)cc1C`, which inhibition is on record?
Answer: 1.69%

Question: For `C/C=C/c1ccc(OCC(=O)NNC(=O)CN(C)S(=O)(=O)c2ccc(C)cc2)c(OC)c1`, which inhibition is on record?
Answer: -2.93%

Question: Which inhibition does the source give for `CCC1(CC)Cc2ccccc2-c2nc3ccccc3c(=O)n21` here?
Answer: 1.88%

Question: Which inhibition does the source give for `O=C1CSc2ccc(C(=O)NCc3ccccn3)cc2N1` here?
Answer: -3.45%

Question: Which inhibition does the source give for `O=C(O)/C=C/C(=O)Nc1ccc(F)cc1F` here?
Answer: -20.2%

Question: For `CCCc1cc(=O)[nH]c(SCC(=O)OCc2ccccc2)n1`, which inhibition is on record?
Answer: 4.11%

Question: Which inhibition does the source give for `COC(=O)c1ccc(C)c(NC(=O)Cn2c(C)csc2=O)c1` here?
Answer: 13.1%

Question: For `COc1ccc(-c2cc(C(F)(F)F)nc(NCc3cccnc3)n2)cc1`, which inhibition is on record?
Answer: 32.4%

Question: Which inhibition does the source give for `COc1cc(/C=C2\Oc3ccc(C#Cc4ccc(O)cc4)cc3C2=O)cc(OC)c1` here?
Answer: 115% (active)

Question: With `CCOC(=O)C1CCCN(C(=O)CSc2nnc3nc(C)cc(C)n23)C1` (centres undefined) as the compound, how does the inhibition read?
Answer: 8.11%

Question: With `c1ccc(-c2ccccc2OCCN2CCCCC2)cc1` as the compound, how does the inhibition read?
Answer: 0.336%

Question: With `CCC1CCCCN1C(=S)NC(=O)c1ccco1` (centres undefined) as the compound, how does the inhibition read?
Answer: 7.21%

Question: For `O=C1/C(=C\c2cccnc2)CN(Cc2ccccc2)C/C1=C\c1cccnc1`, which inhibition is on record?
Answer: 90.1% (active)

Question: Which inhibition does the source give for `CC(C)(C)OC(=O)NCCCCCNC(=O)c1[nH]cnc1C(=O)Nc1nccs1` here?
Answer: 0.813%

Question: With `O=c1c2ccccc2nc2n1C1(CCCCC1)Cc1ccccc1-2` as the compound, how does the inhibition read?
Answer: 76.3% (active)

Question: With `Cc1cc(C)c(NC(=O)C[N+](C)(C)CC(O)COc2cccc3ccccc23)c(C)c1` (centres undefined) as the compound, how does the inhibition read?
Answer: -3.82%

Question: With `COC(=O)c1ccc(/C=C/c2c(-c3ccc(OC)cc3)sc3ccccc23)cc1` as the compound, how does the inhibition read?
Answer: 120% (active)

Question: For `Cc1ccc2c(c1)c1ncn(CCC3=CCCCC3)c(=O)c1n2C`, which inhibition is on record?
Answer: 79.2% (active)

Question: With `CCCCC(=O)Nc1nc(C)c(-c2csc(Nc3ccc(Cl)cc3)n2)s1` as the compound, how does the inhibition read?
Answer: 63.1%

Question: With `NC(=O)Nc1ccc(C(=O)OCC(=O)NC2CCCc3ccccc32)cc1` (centres undefined) as the compound, how does the inhibition read?
Answer: 3.37%

Question: With `O=C(Oc1ccc(-c2nc(-c3ccccn3)no2)cc1)c1ccccc1` as the compound, how does the inhibition read?
Answer: 129% (active)

Question: Which inhibition does the source give for `COCCNc1cc(-c2ccccc2)nc2cc(-c3cccc(F)c3)nn12` here?
Answer: 85.5% (active)

Question: Which inhibition does the source give for `O=C(OCC(=O)N1CCCCC1)c1ccc(OC(F)(F)F)cc1` here?
Answer: -0.262%

Question: Which inhibition does the source give for `COC(=O)c1cc2nc(-c3ccccc3)cc(C(F)(F)F)n2n1` here?
Answer: -6.63%

Question: Which inhibition does the source give for `O=C(N=C1SC2CS(=O)(=O)CC2N1c1ccccc1)c1ccccc1` (centres undefined) here?
Answer: -9.26%

Question: For `CCOC(=O)CCCCCC(=O)Nc1ccc2c(c1)CC(=O)N([C@@H](C)CO)C[C@H](C)[C@@H](CN(C)Cc1ccccc1)O2`, which inhibition is on record?
Answer: -7.75%

Question: For `COc1ccc(-c2nn(-c3ccccc3)cc2/C=N/Nc2ccccn2)cc1OC`, which inhibition is on record?
Answer: 10.5%

Question: With `O=C(COc1ccccc1F)NNC(=O)c1cc(Br)ccc1Cl` as the compound, how does the inhibition read?
Answer: 7.13%

Question: Which inhibition does the source give for `O=C(Nc1cc(S(=O)(=O)Nc2ccc(Cl)cc2)ccc1O)c1ccc(F)cc1F` here?
Answer: 18.9%

Question: For `COc1ccccc1NC(=O)/C=C/C(=O)O`, which inhibition is on record?
Answer: 0.627%

Question: Which inhibition does the source give for `COc1cc(/C=C(\C#N)c2nc3ccccc3[nH]2)ccc1O` here?
Answer: 33.3%

Question: With `COc1ccc(/C=C/C(=O)OCC(=O)NC2CCCCCC2)cc1OC` as the compound, how does the inhibition read?
Answer: -6.85%

Question: Which inhibition does the source give for `COc1cc([N+](=O)[O-])ccc1NC(=O)COC(=O)CCOc1ccc(C)cc1` here?
Answer: 18.1%

Question: Which inhibition does the source give for `Clc1ccc(CN2CCN(/N=C/c3cccnc3)CC2)cc1` here?
Answer: 3.75%

Question: With `COc1cccc(CNC(C)C(=O)Nc2ccc(S(=O)(=O)N3CCCC3)cc2)c1` (centres undefined) as the compound, how does the inhibition read?
Answer: 10.7%

Question: For `C=CCC[C@@H](Cc1ccc(F)cc1)C(=O)O[C@H](CNC(=O)[C@H](CC=C)CC(=O)N(CCO)Cc1ccccc1)c1ccccc1`, which inhibition is on record?
Answer: 41.9%

Question: For `CC(C)=CCCC1(C)C=Cc2c(ccc3c2[nH]c2cc(O)c(C)cc23)O1` (centres undefined), which inhibition is on record?
Answer: 101% (active)

Question: Which inhibition does the source give for `O=C(NCC#CCSc1nnc(-c2cccc3ccccc23)o1)c1cccs1` here?
Answer: 44.4%

Question: With `CCc1cc(C(=O)Nc2nnc(C3CC3)s2)sc1C` as the compound, how does the inhibition read?
Answer: -10.9%

Question: For `COCCCNC(=O)CSc1nc2ccc(N3CCOCC3)cc2c(=O)n1CCc1ccccc1`, which inhibition is on record?
Answer: 20.5%

Question: With `O=C(COC(=O)c1ccccc1C(=O)N1CCN(c2ccccc2)CC1)NCc1ccccc1` as the compound, how does the inhibition read?
Answer: -12.2%

Question: For `O=C(COc1ccc(F)cc1Br)NCC1COc2ccccc2O1` (centres undefined), which inhibition is on record?
Answer: 6.88%

Question: Which inhibition does the source give for `CCCCCCC(=O)Nc1nc(C)c(-c2csc(Nc3cc(Cl)ccc3OC)n2)s1` here?
Answer: 5.64%

Question: With `CCOC(=O)c1cnc(-n2nc(C)cc2C)nc1NNc1cc(C)nc(-c2ccccc2)n1` as the compound, how does the inhibition read?
Answer: 101% (active)

Question: For `COc1ccc(Oc2c(Cl)cnn(-c3ccccc3)c2=O)cc1`, which inhibition is on record?
Answer: 22%

Question: With `CC(C)Cn1c(SCC(=O)Nc2ccc(Cl)cc2F)nc(O)cc1=O` as the compound, how does the inhibition read?
Answer: -7.16%

Question: For `C[C@H](NS(=O)(=O)c1ccc(Cl)cc1)C(=O)OCC(=O)N1CCOCC1`, which inhibition is on record?
Answer: 17.5%

Question: Which inhibition does the source give for `NC1=NC(=O)C(Cc2cccc(Cl)c2Cl)S1` (centres undefined) here?
Answer: 14.4%

Question: Which inhibition does the source give for `Oc1c(C=Nc2cccc3nsnc23)ccc2ccccc12` here?
Answer: 87.2% (active)

Question: Which inhibition does the source give for `CSc1ncccc1C(=O)Nc1cccc(S(=O)(=O)N2CCOCC2)c1` here?
Answer: -12.8%
